# From ChEMBL document CHEMBL4513216, “Probing the Open Global Health Chemical Diversity Library for Multistage-Active Starting Points for Next-Generation Antimalarials” (ACS Infect Dis, 2020)
# About 8,600 (12%) of roughly 69,000 compounds showed an effect of 50% or more. For the sample, strong results were picked, then their nearest neighbours and some compounds at random.
# System: Plasmodium berghei
# Assay: Screen against P. berghei liver stage (PbLuc), transformed with Luciferase, at 10uM
# Assay type: functional, HepG2
# Conditions: tested at 10 uM
row,Structure (SMILES),INHIBITION [%]
1,Cc1ccc(C)c(Sc2nccn(C)c2=O)c1,-13.1
2,CN(C)C(=O)CN1C(=O)CCC12CCN(Cc1cccs1)CC2,9.97
3,O=C(NCCc1cccs1)NCC(O)c1cccc(F)c1 (centres undefined),-54.4
4,O=C(NCCN1CCOC1=O)c1cc(-c2ccccc2)on1,30.2
5,c1cnn(-c2ccc(CN3CCCC(Cn4cncn4)C3)cc2)c1 (centres undefined),13.3
6,Fc1ccc2c(c1)C1(CCNCC1)CC2NC1CC1 (centres undefined),95.5
7,CC(C)(C)c1nnc(CN2CCOC(Cn3cccn3)C2)o1 (centres undefined),59.7
8,COc1ncnc(N)c1CNCCc1ccc(-n2cccn2)cc1,16.8
9,COCCn1ccc2ccc(C(=O)O)cc21,-19.6
10,CCN1Cc2cc(F)ccc2N(C(C)=O)CCC1=O,23
11,CCCOC1CCCN(c2ncnc3c2CCN(C(=O)C2CC2)C3)C1 (centres undefined),49.9
12,CC(C)c1nc(C2CCCN2Cc2nccn2CC(F)(F)F)no1 (centres undefined),26.4
13,O=C(CCOc1cccc(F)c1)N1CCCC(n2cccn2)C1 (centres undefined),-18
14,CN1CC(c2cc(O)nc(NCc3ccc(Cl)cc3)n2)CC1=O (centres undefined),-17.7
15,COC1COC2(CCN(Cc3ccccc3C)CC2)C1 (centres undefined),37.1
16,CS(=O)(=O)c1cccc(C(=O)NCC2(c3ccccc3)CC2)c1,86.8
17,N#Cc1ccc(Oc2cc(F)c(CN3CCCC3)c(F)c2)nc1,26
18,Cc1cnn(CC(C)Nc2nc(C)cc(N(C)C)n2)c1 (centres undefined),15.6
19,CCn1cc(CN2CCCN(C(=O)CCc3cnn(C)c3)CC2)cn1,15.5
20,O=C1NCCN1C1CCN(Cc2nc(-c3ccccc3)no2)CC1,92.3
21,CCN(Cc1cn(C)nc1-c1ccc2c(c1)OCCO2)CC1CCCO1 (centres undefined),28.5
22,CCc1nnc(NC(=O)CCN2CC=C(c3cnn(C)c3)CC2)s1,60.2
23,COc1ccc(C2=Nn3c(CN)nnc3-c3ccccc3C2)cc1,64

row,Structure (SMILES),INHIBITION [%]
1,O=C(C1CCOCC1)N1C[C@@H]2[C@@H](C1)OCC(=O)N2CC1CC1,7.96
2,COCC1COCCC12CCN(CCc1ccccc1)CC2 (centres undefined),2.3
3,Cn1cc(Br)c(=O)c(NS(=O)(=O)c2ccccc2F)c1,-1.38
4,O=C(c1cccnc1)N1CCC2(CCN(C(=O)c3ccco3)CC2)C1,59.3
5,CCC(CC)CN1CCC2(CCCN(c3ncccn3)C2)C1 (centres undefined),62.5
6,CC(=O)N1CC[C@@H]2O[C@H](C(=O)Nc3nc(C)cs3)C[C@@H]21,-24.1
7,CC(C)C(=O)N1CCCC(c2cc(C(F)F)n3ncnc3n2)C1 (centres undefined),39.8
8,O=C(NCc1ccccn1)[C@@H]1COC[C@H]2CN(C3CCOCC3)C[C@H]21,29.6
9,O=C1CCc2cc(S(=O)(=O)NC(=O)c3ccc4c(c3)COC4)ccc2N1,62.9
10,CC(NC1CCCC1)c1ccccc1-n1cccn1 (centres undefined),-8.66
11,Cn1cc(CN2CCC3(CCCN3S(C)(=O)=O)CC2)cn1,53.5
12,COc1cccc(CN(Cc2ccco2)Cc2[nH]cnc2C)c1,87.7
13,COCc1nc2cc(NCc3ncc[nH]3)ccc2o1,-10.8
14,COc1ccncc1NCc1cscn1,21.6
15,CCc1noc(CN(C)CC(c2cccs2)N2CCOCC2)n1 (centres undefined),60.5
16,Cc1cccc(CNC(=O)Nc2ccn(CCN(C)C)n2)c1,-23.8
17,Cc1ccc(=O)n(CC2(O)CCN(Cc3cccs3)CC2)n1,-20.2
18,Cn1cc(-c2cc(-c3cnn(C)c3)n(CC(=O)NC3CC3)n2)cn1,44.3
19,Cc1ccc(NC(=O)[C@H]2C[C@H](C(=O)O)CN(CC(C)C)C2)cn1,11.2
20,Cc1cnn(CC2CCCN2C(=O)Cn2nc(C)c(Cl)c2C)c1 (centres undefined),-41.5
21,Cc1cc(C(=O)NC(COCC(C)C)c2ccco2)no1 (centres undefined),11.9
22,Cc1cc2nc(C(C)C)cc(N(C)CC3CCN(C(C)C)C3)n2n1 (centres undefined),27.6
23,CN1[C@H](Cn2cccn2)C[C@@H]2CN(Cc3cccs3)CC[C@@H]21,28.3

row,Structure (SMILES),INHIBITION [%]
1,CCCN(C)CC1CCN(c2ncc(Br)cn2)C1 (centres undefined),68
2,CS(=O)(=O)NC(=O)c1ccn(-c2ccc(Cl)c(Cl)c2)n1,-43.9
3,Cc1nc(C2CN(Cc3ccc(F)cc3Br)CCO2)no1 (centres undefined),11.8
4,CCN(CC)C(=O)c1nc2c(s1)CCN(C(=O)CCC(=O)OC)CC2,12.7
5,NC(=O)Cn1cc(NC(=O)N2CCN(c3ccccc3)CC2)cn1,-65.7
6,Cn1cc(CN2CCC(F)(F)C3(CCN(c4cccc(F)c4)C3)C2)cn1 (centres undefined),-0.371
7,CN(C)C(C(=O)N1CCN(CCn2cccc2)CC1)c1cccc(F)c1 (centres undefined),44.7
8,CCCC(=O)N(C)CC(=O)Nc1ccc(Br)cn1,-9.37
9,COc1c(C2CCCN2C(=O)c2cnc(C)cn2)c(C)nn1C (centres undefined),-14.7
10,CC(=O)N[C@@H]1CN(C2CCN(c3cccc(Cl)c3)CC2)C[C@H]1C(C)C,30.8
11,Cc1cc(C)nc(N2CCC(NCCSc3nnnn3C)CC2)n1,35.1
12,Cc1ccc(N2CCC3(CCN(Cc4nccs4)CC3)CC2)nn1,26.5
13,CCc1ccc(CN2CCC3(CC2)CN(c2cnn(C)c2)C(=O)CO3)o1,34.4
14,O=C(CSc1ccc(F)cc1F)NS(=O)(=O)c1ccc2c(c1)OCCO2,-16.45
15,CSCC[C@@H](CO)NC(=O)c1ccc2nc(NS(C)(=O)=O)sc2c1,46.7
16,CN(Cc1cccc(O)c1)Cc1cnn(C)c1,10
17,CNC(=O)[C@@H]1C[C@@H](N)CN1c1nc(N2CCCC2)nc(C)c1C,45.3
18,Cc1noc([C@@]23CCO[C@@H]2CCN(Cc2scnc2C)C3)n1,18.6
19,CCN(CC)C(=O)Cn1ccc2cc(NC(=O)C3CCCCC3)ccc21,-3.202
20,CCn1ccnc1CN1CCCN(C(=O)c2cc[nH]n2)CC1,-18.45
21,CSc1ccccc1CN1C[C@H]2C(=O)N(CC3CC3)C[C@@]2(C(=O)O)C1,-26.9
22,Cc1cc2c(=O)n3c(nc2s1)CCN(Cc1[nH]cnc1C)CC3,54.4
23,O=C(C[S+]([O-])Cc1ccc(F)cc1)N1CCc2sccc2C1 (centres undefined),80.3

row,Structure (SMILES),INHIBITION [%]
1,Cc1cccc(CN2CCC3(CC2)CN(c2cccnc2)C(=O)CO3)n1,30.3
2,COc1c(CNC2CCCOc3ccc(F)cc32)c(C(C)C)nn1C (centres undefined),0.914
3,CSCC(=O)N1C[C@H](c2ccc(C)o2)[C@@H](N)C1,-1.45
4,COc1ccccc1-c1ccc(NCc2cn3c(n2)SCC3)nn1,9
5,COc1ccc(-n2cc3[nH]c(=O)[nH]n3c2=O)cc1,3.68
6,C[C@@H]1CN(Cc2nc(C(N)=O)no2)CC[C@@]1(O)C1CC1,6.26
7,O=C(Nc1ccc(CCN2CCOCC2)cc1)C1CCC1,26.25
8,C[C@@H]1CN(C2CCCCC2)CC[C@@]1(O)C1CCOCC1,57.7
9,CN(C)C(=O)c1ccc(CNc2c(Cl)cccc2C#N)cc1,45.2
10,CC1(C2CCN(CCCC(=O)O)CC2)CN(Cc2ccccc2)C(=O)O1 (centres undefined),7.52
11,Fc1cnc(N2CCCn3c(CN4CCOCC4)nnc3C2)nc1,-16.9
12,Cc1cc2[nH]c(=O)oc2cc1S(=O)(=O)N1CCCC(N(C)C)CC1 (centres undefined),11.6
13,Cc1ccc(CS(=O)(=O)N2Cc3c(CN(C)C)nn(C)c3C2)cc1,8.6
14,Cc1nccn1C1CCCN(C(=O)c2cccc(-n3cccc3)c2)C1 (centres undefined),43.2
15,Cc1cc(NC(=O)NCC(O)COc2ccccc2)n(C)n1 (centres undefined),25.365
16,COCCN1CCCCC12CC(=O)N(c1ccccc1OC)C2 (centres undefined),93.7
17,NC(=O)N1CCC2(CC1)CN(c1ccsc1)C(=O)CO2,54.6
18,Cc1cccc(CNC(=O)CC2CCN(S(C)(=O)=O)CC2)n1,-20.6
19,CN(C)C(=O)Cn1c(C2CC2)c(CN2CCOCC2)c2cccnc21,-13.2
20,O=S(=O)(CCNCc1cc(O)c2cc(F)ccc2n1)N1CCCC1,58.2
21,O=C(C1CCCC1)N1CCCC([C@@H]2C[C@H](C(F)F)n3ncnc3N2)C1 (some centres undefined),0.788
22,Cn1cccc1C(=O)N1CCC2(CCCN2c2ncccn2)CC1,-2.41
23,NCC(c1ccccc1)N1CCc2sccc2C1 (centres undefined),-41.8

row,Structure (SMILES),INHIBITION [%]
1,O=C(Cc1cnc(-n2cccc2)s1)NCCCO,-1.99
2,CCCc1noc(C(C)N2CCN(Cc3nc(C)c(C)o3)CC2)n1 (centres undefined),-12.25
3,CC(C)CN1CCC(c2nc3ccc(NC(C)C)cn3n2)CC1,30.3
4,COc1cc2cc3c(nc2cc1OC)OCCN(Cc1cccs1)C3,-3.94
5,O=S(=O)(Cc1ccccc1)N1CCCn2cnc(CN3CCCC3)c2C1,-17.7
6,CN(C)C(=O)CO[C@H]1CN(Cc2ccoc2)[C@@H]2COC[C@H]12,39.5
7,Cc1ccc(Cl)cc1N1CCC(CNC(=O)Cn2cccn2)C1 (centres undefined),10.083
8,CCOC(=O)N1CCc2ccccc2C12CCNCC2,50.4
9,CCCN1CCC(c2nc3ccc(NCc4ccccc4)cn3n2)CC1,61.1
10,Cc1ccc(-c2cnn(CC(=O)NC(C)C)c2)cc1,45.7
11,CC(c1nc(C2CC2)no1)N1CCN(CC(=O)N2CCOCC2)CC1 (centres undefined),10.7
12,Cc1ccoc1C(=O)N1CCc2ncnc(-c3cnn(C)c3)c2CC1,-49.8
13,CCCNc1nnc(S(=O)(=O)CCOCC)s1,5.05
14,O[C@H]1CCCC[C@@H]1N1CCN(CCCc2ccc3c(c2)OCO3)CC1,53.8
15,CN(C)Cc1cnc2n1CCN(C(=O)NC1CCCC1)CC2,43.8
16,COc1ccccc1OCC(=O)N1C[C@@H]2CN(C)CCO[C@@H]2C1,55.6
17,Cn1ccnc1CN1CCN(CC2CC2)[C@@H]2CS(=O)(=O)C[C@@H]21,56.7
18,COc1cccc(CN2CCCCC2Cn2nc(C)nc2C)c1 (centres undefined),-59.4
19,Cn1cc([C@@H]2CN(S(C)(=O)=O)C[C@H]2N)c2ccncc21,-10.795
20,Cc1cccc(N2CCN(C(=O)CCCC(=O)N(C)C)C(C)C2)n1 (centres undefined),39.3
21,CC(C)c1ncncc1C(=O)NCCN1CCCCC1C (centres undefined),36.9
22,O=C(C1CCC2(CCN(c3ncccn3)CC2)CO1)N1CCCC1 (centres undefined),-7.24
